Laboratory results reported in PubChem BioAssay (NCI).
Values joined by “and” are separate entries in the source; they are usually repeats but may differ in a detail not shown here. Identical values can stand only once. This is part of a sample that, as a whole, favours compounds with a hit. Of some 79,000 tested, about 15% had one in any assay. Cut-off read from the data, not from the text of the source: active = growth inhibition above about 70%; inactive = the rest.

What was measured:
[1] = NCI Yeast Anticancer Drug Screen. Data for the rad50 strain (AID 155);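 note: 0% = growth of vehicle-only cultures of the same strain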; conditions: S. cerevisiae rad50 strain growth inhibition, stronger effect = higher value; at 50.0 µM unless noted
Outline: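 Compounds were tested on a yeast strain with an engineered DNA damage repair alteration; the reported value is growth inhibition normalised to vehicle treatment.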

[2] = NCI Yeast Anticancer Drug Screen. Data for the mec2-1 strain (AID 157); conditions: S. cerevisiae mec2-1 strain, stronger effect = higher value; at 50.0 µM unless noted
Outline: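 Mutant yeast (mec2-1) grown with compound; growth inhibition relative to vehicle control reported.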

[3] = NCI Yeast Anticancer Drug Screen. Data for the sgs1 mgt1 strain (AID 161);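 note: 0% = growth of cultures given vehicle only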; conditions: S. cerevisiae sgs1 mgt1 strain, stronger effect = higher value; at 50.0 µM unless noted
Outline: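 Compounds are added to genetically altered yeast, and growth is compared with cultures given vehicle alone to give percent inhibition.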

[4] = NCI Yeast Anticancer Drug Screen. Data for the cln2 rad14 strain (AID 165);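 note: 0% = growth equal to vehicle treated cultures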; conditions: S. cerevisiae cln2 rad14 strain, stronger effect = higher value; at 50.0 µM unless noted
Outline: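 Readout is yeast growth inhibition versus vehicle-treated controls, using a strain with cln2 and rad14 alterations exposed to compound.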

[5] = NCI Yeast Anticancer Drug Screen. Data for the bub3 strain (AID 167); conditions: S. cerevisiae bub3 mutant strain, stronger effect = higher value; at 50.0 µM unless noted
Outline: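 Growth of a checkpoint-deficient yeast mutant is measured after compound exposure. Values represent inhibition relative to vehicle.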

[6] = NCI Yeast Anticancer Drug Screen. Data for the mlh1 rad18 strain (AID 175); conditions: S. cerevisiae mlh1 rad18 strain growth inhibition, stronger effect = higher value; at 50.0 µM unless noted
Outline: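 Genetically defined yeast (DNA repair-deficient) exposed to compounds; growth inhibition determined relative to vehicle.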

Measured: growth inhibition

O=C(/C=C/c1ccccc1)c1ccccc1
inactive: [1] -1.8% and -29.8% | [2] 10.3% and -6.35% | [3] -8.65% and -18.8% | [4] -41% and -36.2% | [5] 21.7% and 1.7% | [6] 14.3% and -22.3%

COC(=O)N/N=C(/CCCC(=O)Nc1cccc([N+](=O)[O-])c1)C(C#N)c1ccc(CC#N)cc1 (stereo not given)
inactive: [1] -3.55% | [2] -0.1% | [3] -13.6% | [4] 1.8% | [5] 6.65% | [6] -3.3%

Cc1ccc2c(c1)P(=O)(O)c1cc(C)ccc1S2
inactive: [1] -12.4% | [2] -16.6% | [3] 14.4% | [4] 22.4% | [5] -4.05% | [6] 19.7%

CN(C1=CC(=O)c2ccccc2C1=O)C1CCCCC1
inactive: [1] 14.1% | [2] 49.5% | [3] 37.4% | [4] -7.05% | [5] 63% | [6] 42.2%

O=C1Cc2c(-c3ccc(Cl)cc3)cc(-c3ccccc3)nc2-c2ccccc2N1
inactive: [1] -16.9% | [2] -17.8% | [3] -10.9% | [4] 4.95% | [5] -11.2% | [6] -52%

Clc1cccc(NC2=NCCN=C(Nc3cccc(Cl)c3Cl)SS2)c1Cl
inactive: [1] 8.6% | [2] -17.5% | [3] -0.75% | [4] 5.85% | [5] 3.75% | [6] 6.55%

O=C1c2ccccc2CC(c2ccccc2)N1c1ccccc1 (stereo not given)
inactive: [1] 51.1% | [2] 0.4% | [3] 31.4% | [4] -22.4% | [5] 3.55% | [6] 32.1%

O=c1[nH]c(-c2ccccc2)nc2nc3ccc([N+](=O)[O-])cc3[n+]([O-])c12
inactive: [1] 19.9% | [2] -2% | [3] -1.75% | [4] -7.55% | [5] -1% | [6] 7%

COc1ccc(/C(=N/N)C(C)(C)C)cc1
inactive: [1] 5.8% | [2] -2.8% | [3] -7.95% | [4] -15.8% | [5] -1.6% | [6] -1.9%

COc1ccc(-c2cc(-c3ccco3)c(C#N)c(=O)[nH]2)cc1
inactive: [1] 3.95% | [2] 6.2% | [3] 14.2% | [4] 14.2% | [5] 8.65% | [6] 27.3%

C=C1N(C=O)C(C)(C)N(O)C1(C)C
inactive: [1] 16.7% | [2] 15.7% | [3] 15.6% | [4] 28.1% | [5] 12.2% | [6] 10.9%

CCOc1ccc2c(c1)S(=O)(=O)OC2=O
inactive: [1] -11.1% | [2] 0.6% | [3] 7% | [4] 25.6% | [5] 5.2% | [6] 2.35%

COc1ccccc1CN1CCCN(Cc2ccccc2OC)C1c1cccc(F)c1
inactive: [1] 0.75% | [2] 9.9% | [3] 0.65% | [4] 16.4% | [5] 6.65% | [6] 17.8%

Cc1cc(=O)n2nc(CSc3nnc(N)s3)sc2n1
inactive: [1] -0.7% | [2] 0.5% | [3] 7.35% | [4] 5.55% | [5] 10.5% | [6] 4.2%

CC(C)(C)C(=O)/C(=C/C(=O)O)C(C)(C)C
inactive: [1] -0.1% | [2] 10.7% | [3] 1.25% | [4] 7.6% | [5] -0.9% | [6] -0.95%

CC(=O)Nc1nc(SCc2ccccc2)c2[nH]cnc2n1
inactive: [1] -25.2% | [2] 1.75% | [3] 0.6% | [4] -43.5% | [5] 31.2% | [6] 7.3%

O=C(NCCCOC(=O)CCCCCCCCC(=O)OCCCNC(=O)NC(=O)c1c[nH]c(=O)[nH]c1=O)NC(=O)c1c[nH]c(=O)[nH]c1=O
inactive: [1] -11.5% | [2] -18.6% | [3] -7.85% | [4] 8.3% | [5] 6.05% | [6] -14.9%

Nc1ccc(OCc2ccccc2)cc1[N+](=O)[O-]
inactive: [1] 6.4% | [2] -30.8% | [3] 11.3% | [4] 14.5% | [5] -4.45% | [6] 21%

CCCCOC(=O)NC(Nc1ccc(S(N)(=O)=O)cc1)(C(F)(F)F)C(F)(F)F
inactive: [1] 5.95% | [2] 7.9% | [3] 2.95% | [4] -1.4% | [5] 12.1% | [6] 18.3%

CCc1ccc2c(c1)C(O)(C#Cc1ccccc1)c1cc(CC)ccc1C2(O)C#Cc1ccccc1 (stereo not given)
inactive: [1] 37.5% | [2] 25.2% | [3] 45.5% | [4] 22.9% | [5] -4.8% | [6] 32.7%

NNC(=O)c1nc2ccccc2s1
inactive: [1] 18.1% | [2] 4.75% | [3] -8.3% | [4] 5.95% | [5] 8.95% | [6] 20.6%

O=C(OC1c2cccc3cccc(c23)C1O)c1ccccc1 (stereo not given)
inactive: [1] 8.2% | [2] -2.45% | [3] 1.55% | [4] 2.65% | [5] 5.85% | [6] 1.75%

O=C(O)CCC1=Nc2cccc3cccc(c23)NC1=O
inactive: [1] 36.2% | [2] 32.2% | [3] 7.75% | [4] -3.35% | [5] 12.9% | [6] 13.9%

CCNc1cc(Cl)c(C(=O)O)cc1[N+](=O)[O-]
inactive: [1] -8.8% | [2] 20.9% | [3] 15.3% | [4] -22.7% | [5] -8.75% | [6] -8.65%

COCCOC(=O)OCCOC
inactive: [1] -1.5% | [2] 3.65% | [3] 4.75% | [4] -31.7% | [5] -12.8% | [6] 11.7%

O=C(O)C(C(=O)N(c1ccccc1)c1ccccc1)c1ccccc1 (stereo not given)
inactive: [1] 9.8% | [2] -1.05% | [3] 21.5% | [4] -51.9% | [5] 18.7% | [6] 9.75%

O=C(Cc1ccccc1)C(c1ccccc1)C(c1ccccc1)c1ccccc1 (stereo not given)
inactive: [1] -12.8% | [2] -11.8% | [3] 5.25% | [4] 13.6% | [5] -2.25% | [6] -1.25%

COC(=O)CCc1ccco1
inactive: [1] 10.6% | [2] -10% | [3] 3.4% | [4] 2.5% | [5] 6.95% | [6] 12.7%

CC(C)(CBr)CC(=O)NC1CCCCC1
inactive: [1] -22% | [2] 5.8% | [3] 3.3% | [4] 1.8% | [5] 10.2% | [6] 50%

N=C(N)SCCCCCSC(=N)N
inactive: [1] 4.05% | [2] -12.2% | [3] -4.9% | [4] -3.15% | [5] -6.35% | [6] 12.8%

CC1CCCN2C(=O)CN(c3ccccc3)CC(=O)N12 (stereo not given)
inactive: [1] 13.6% | [2] 2.45% | [3] -4.7% | [4] 14.9% | [5] 5.35% | [6] 1.95%

O=C(O)CC(O)(c1ccccc1)c1ccccc1
inactive: [1] 0.05% | [2] -1.7% | [3] -5.05% | [4] -7.9% | [5] 1.4% | [6] 0%

CCOC(=O)COc1cc2c(cc1C(CC)c1ccc(OC)cc1)OCO2 (stereo not given)
inactive: [1] -14.9% | [2] -17.6% | [3] -12.1% | [4] -20.1% | [5] 16.4% | [6] -9.5%

Nn1c(-c2cccc(Cl)c2)nc2ccccc2c1=O
inactive: [1] -18.6% | [2] 5.45% | [3] 13% | [4] 25.7% | [5] 17.9% | [6] 36.8%

CN(C)c1ccc(/C=N/Nc2nc3ccccc3c(=O)n2-c2ccccc2)cc1
inactive: [1] -3.05% | [2] -16.1% | [3] 6.55% | [4] 17.9% | [5] 26.1% | [6] -3.7%

CC(O)CNc1nc(N)[nH]c(=O)c1[N+](=O)[O-] (stereo not given)
inactive: [1] 4.45% | [2] 2.35% | [3] 1.45% | [4] -41.5% | [5] -9.95% | [6] -1.6%

CCNC(=O)c1ccccc1S(C)=O (stereo not given)
inactive: [1] -18.8% | [2] -19.3% | [3] -17.9% | [4] -8.25% | [5] -9.15% | [6] -20.1%

COc1ccc(C2CC(=O)N(c3ncccn3)C(=O)C2)cc1
inactive: [1] 14.5% | [2] 8.4% | [3] 10% | [4] -13.7% | [5] -12.3% | [6] 5.25%

Cc1ccc(C(=O)C2C(=O)C(=O)OC2C2OC(=O)C(=O)C2C(=O)c2ccc(C)cc2)cc1 (stereo not given)
inactive: [1] 43.8% | [2] 25.1% | [3] 39.5% | [4] 31.2% | [5] -4.55% | [6] 42.8%

Cc1ccc2c(c1)C1(c3ccc(Cl)cc3Cl)Oc3ccc(C)cc3C(c3ccc(Cl)cc3Cl)(O2)O1
inactive: [1] -1.5% | [2] 1.5% | [3] 3.1% | [4] -4.65% | [5] -2.7% | [6] 16.6%
